Screening data from PubChem BioAssay.
In the library only some 1.9% were active in any assay of this set; here they are far more common.
PABP polyA inh – PABP-poly(A) binding inhibition; PABP-poly(A) RNA binding, fluorescence polarization; calls only at 35 µM; 290,000 tested, 1% active; AID 2014;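 also: calls also rest on retests at 20 µM and on dose response follow-up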
PABP1 MLLE inh – blocks PAM2 peptide binding to the PABP1 MLLE domain. 360,000 tested, 0.36% active. inhibition, % at 20 µM. P11940. GST-MLLE / FITC-PAM2 fluorescence polarization; in the data active = inhibition above about 35%, passing the limit was not always enough;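 also: plate controls were DMSO wells with GST-MLLE for no effect and wells lacking GST-MLLE protein for full effect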
eIF4E 4G PPI – eIF4E/eIF4G interaction inhibition in translation initiation; P63073+Q04637; TR-FRET eIF4E-eIF4GI(517-606) binding, 2 h; inhibition, % at 21.7 µM; 220,000 tested, 0.37% active;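 active = inhibition above about 30%, limit read from the data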;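 also: 0% = full FRET control wells and 100% = background wells lacking eIF4GI fragment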
eIF4H inh – inhibitors of RNA binding by human eIF4H; eIF4H fluorescence polarization binding assay; Q15056; inhibition, % at 35 µM; 290,000 tested, 0.94% active;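 also: calls also rest on retests at 20 µM and on dose response follow-up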
14-3-3 Bad PPI – disrupts binding of bovine 14-3-3 zeta to phospho-Bad peptide | P63103 | TR-FRET 14-3-3zeta/Dy647-pBad peptide displacement, 1 h | inhibition, % at 21.7 µM | 220,000 tested, 0.71% active;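 active = inhibition above about 70%, limit read from the data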;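 also: 0% = full 14-3-3 plus peptide FRET controls and 100% = background without 14-3-3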
Target sequence (P63103 whole entry, looked up): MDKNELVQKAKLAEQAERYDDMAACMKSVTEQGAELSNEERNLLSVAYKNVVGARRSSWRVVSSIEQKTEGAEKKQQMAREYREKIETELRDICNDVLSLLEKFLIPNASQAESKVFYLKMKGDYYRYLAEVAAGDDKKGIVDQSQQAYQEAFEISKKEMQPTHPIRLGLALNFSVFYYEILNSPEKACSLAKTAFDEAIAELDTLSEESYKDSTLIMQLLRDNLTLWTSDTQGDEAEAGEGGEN
* hit, by the source's call; i = inactive; u = inconclusive; x = no result shown; + = active, no number; [ ] = remark or other dose. Unless noted, no rule for the calls is given here.

SMILES | PABP polyA inh | PABP1 MLLE inh | eIF4E 4G PPI | eIF4H inh | 14-3-3 Bad PPI
O=c1[nH]c2cc3c(cc2cc1CN(Cc1cccnc1)Cc1nnnn1Cc1ccco1)OCCO3 | + | -14 | 2 | 71* | 12
CCn1c(/C=C/c2ccccc2)nc2ccccc21 | i | 8 | -4 | -4 | -11
CCOC(=O)/C(C#N)=C/c1ccc(OC(=O)c2ccccn2)cc1 | i | -5 | 31* | 1 | 81*[fluorescence artefact?]
O=C(Oc1c(Br)cc(C(=S)N2CCOCC2)cc1Br)c1ccc(Cl)cc1 | i | 27 | 49* | 1 | 0
O=c1[nH]c2cc3c(cc2cc1CN(Cc1cccs1)Cc1nnnn1Cc1ccco1)OCCO3 | + | 26 | 1 | 38* | 5
O=C(NCc1ccc(F)cc1)C1CCC(CNS(=O)(=O)c2ccccc2)CC1 (centres undefined) | i | -3 | x | -2 | x
CCN(CC)c1ccc(-c2nnc(SCC(=O)N(CCOC)c3c(N)n(CC(C)C)c(=O)[nH]c3=O)o2)cc1 | x | -123 | x | x | x
COCCN(Cc1cc2cc3c(cc2nc1Cl)OCO3)C(=O)c1ccc(C)cc1 | i | 5 | 5 | -2 | 1
CC1=NN(c2ccccc2)C(=O)C1C(=S)SC1CC(=O)NC1=O (centres undefined) | x | 49* | x | x | x
Cc1nnc(N2C(=O)C(O)=C(C(=O)c3ccco3)C2c2ccc(C(C)C)cc2)s1 (centres undefined) | + | 31 | 0 | 52* | 4
C=CCn1c(C)cc(C(=O)COC(=O)/C=C/c2c(C)nn(C3CCS(=O)(=O)C3)c2Cl)c1C (centres undefined) | x | 2 | x | x | x
O=C(CCC(=O)N1CCSc2ccccc21)NCCc1ccccc1 | i | 12 | x | -8 | x
COCCNc1oc(/C=C/c2ccc(F)cc2)nc1S(=O)(=O)c1ccccc1 | i | 8 | x | -11 | x
CC1(C(=O)NS(=O)(=O)c2cccc(Cl)c2)CCN1C(=O)COc1ccc(Cl)cc1 (centres undefined) | x | 12 | x | x | x
O=C(Nc1cccc(N=Cc2cc(Br)cc(Br)c2O)c1)c1ccco1 | + | -8 | 4 | u | 21
CC1=CC(=O)C=CC1=Nc1ccc(N(C)C)cc1 | x | 51* | x | x | x
c1cncc(-c2csc(-c3cccnc3)n2)c1 | i | 15 | x | 4 | x
C/C=C\C=C/C(=O)Nc1cccc(C2=NOC3(C2)C[C@@H](C(N)=O)N(C(=O)/C=C/CC)C3)c1 (some centres undefined) | i | 23 | 75* | -5 | -4
C#CCn1c(=NC(=O)CN2C(=O)CCC2=O)sc2cc(S(N)(=O)=O)ccc21 | i | 5 | 2 | 10 | -13
CN(C)NC(=S)NC1CC2CCC1C2 (centres undefined) | i | -36 | 90* | -20 | -2
COc1ccc(NC(=O)CSc2nc(O)c(Cc3ccccc3)c(=O)[nH]2)cc1 | i | 40* | -6 | 2 | 13
COc1ccc(S(=O)(=O)N2CCN(C(=O)CC3CC4CCC3C4)CC2)cc1 (centres undefined) | x | -2 | x | x | x
CCOC(=O)c1c(NC(=O)CCC(=O)O)sc2c1CC(C)(C)OC2 | i | -7 | -1 | -3 | -6
CC(=O)C1C(c2ccc(F)cc2)c2c(noc2C)CC1(C)O (centres undefined) | i | -10 | 96* | -9 | 3
CC(=O)N1CCc2c(sc(NC(=O)c3cccc(N4C(=O)CCC4=O)c3)c2C(N)=O)C1 | + | -48 | x | 57 | x
SMILES | PABP polyA inh | PABP1 MLLE inh | eIF4E 4G PPI | eIF4H inh | 14-3-3 Bad PPI
Cc1cc(NC(=O)Cn2nc(C)c([N+](=O)[O-])c2C)no1 | i | -8 | -9 | -2 | -10
O=C1C2CCCCN2C(=O)N1CCCCN1CCN(c2cccc(Br)c2)CC1 (centres undefined) | i | -4 | x | -14 | x
Cc1ccc2nc(N3CCN(c4ccccc4F)CC3)c(C=O)c(=O)n2c1 | + | 17 | 3 | 58 | 5
Cn1c(=O)c2[nH]c(CCCC(=O)O)nc2n(Cc2ccccc2)c1=S | x | -11 | x | x | x
CCOc1ccccc1NC(=O)Nc1cccc(NC(C)=O)c1 | i | 0 | 0 | -4 | -3
Cc1cc(C)c2c(=O)[nH]c(=O)n(Cc3ccccc3)c2n1 | + | -74 | -1 | 103* | 12
COc1cccc(/C=c2\sc3nc(-c4cccs4)nn3c2=O)c1OC | i | -11 | 2 | 0 | 10
COc1ccccc1/C=C/C=c1\sc2nc(=O)c(Cc3ccccc3)nn2c1=O | + | -23 | 18 | 65* | 3
COc1ccc(C(=O)Nc2cccc(-c3cc4ccccc4oc3=O)c2)cc1[N+](=O)[O-] | i | -17 | 6 | -10 | 75*[fluorescence artefact?]
O=C(c1ccccc1)N(Nc1ccccc1)c1ccccc1 | i | 6 | 99* | 5 | 0
CCc1c(O)nc(SCC(=O)N2CCc3cc(OC)c(OC)cc3[C@@H]2C)[nH]c1=O | i | 43* | x | 0 | x
CC1=C(C(=O)O)N2C(=O)C(NC(=O)c3ccc(F)cc3)C2SC1 (centres undefined) | x | 43* | x | x | x
COc1ccc(OC)c(NC(=S)NCc2ccc(S(N)(=O)=O)cc2)c1 | i | 15 | -1 | 2 | -12
O=S(=O)(O)c1cc(O)c2c(O)c(N=Nc3cc(Cl)ccc3O)c(S(=O)(=O)O)cc2c1 | + | 4 | x | 80* | x
CC1CN=C(NC(=O)c2cccc([N+](=O)[O-])c2)S1 (centres undefined) | i | 42* | x | 9 | x
O=C(CSc1nnc(-c2ccccc2)n1C1CCCCC1)Nc1ccc(S(=O)(=O)Nc2ccccn2)cc1 | i | 15 | 53* | 4 | 11
COc1ccc(C(C)=O)cc1COC(=O)c1c(C)noc1C | i | -12 | 12 | -6 | -12
CC(C)CCN1NC2(CCCC(C)C2)NC1=S (centres undefined) | i | -56 | -4 | -11 | -1
Clc1ccc(-c2ccc(-c3nn4c(-c5ccco5)nnc4s3)o2)cc1 | x | 4 | x | x | x
Cc1ccc(C2=NCN(c3ccc(C(=O)O)cc3)C(=S)N2)cc1 | i | x | -6 | 4 | 3
O=C1CN(S(=O)(=O)c2cc(C(F)(F)F)ccc2Cl)CCN1 | x | 7 | x | x | x
COc1cccc(C(=O)COC(=O)c2n[nH]c(=O)c3ccccc23)c1 | i | -2 | 2 | 2 | -21
O=Cc1ccc(-c2cccs2)s1 | x | -5 | x | x | x
Cc1ccc(N(CC(N)=O)C2SC(=O)N(C)C2=O)cc1 (centres undefined) | i | 30 | 1 | -4 | 80*
CCOc1cc(Br)ccc1S(=O)(=O)N1CCC(C(N)=O)CC1 | + | 10 | 7 | + | -4
